PAFAH1B2 FP inh = inhibitors of human PAFAH1B2; P68402; recombinant PAFAH1B2, FP-rhodamine activity probe, fluorescence polarization; inhibition, % at 3.39 µM; 340,000 tested, 1.2% active;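 active means inhibition above the mean of all tested compounds plus 3 SD, cut at about 24% in these data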;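 further: 0% = enzyme with DMSO and 100% = wells lacking PAFAH1B2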
ZTA DNA inh = ZTA (EBV) inhibition in EBNA-1 counter-screen; ZTA-DNA binding, fluorescence polarization; inhibition, % at 11 µM; 320,000 tested, 0.15% active; AID 2234; in the data active means inhibition above about 33%
Target sequence (P03206 whole entry, looked up): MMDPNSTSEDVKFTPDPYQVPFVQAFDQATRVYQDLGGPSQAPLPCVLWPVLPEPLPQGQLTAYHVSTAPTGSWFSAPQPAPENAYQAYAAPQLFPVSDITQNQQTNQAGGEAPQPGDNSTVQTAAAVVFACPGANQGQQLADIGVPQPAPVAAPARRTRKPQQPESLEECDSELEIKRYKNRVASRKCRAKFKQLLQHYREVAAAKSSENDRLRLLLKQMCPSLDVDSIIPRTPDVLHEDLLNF
pPAFAH FP inh = pPAFAH (human) enzyme inhibition. 330,000 tested, 1.5% active. recombinant pPAFAH, FP-rhodamine probe fluorescence polarization. inhibition, % at 3.39 µM. Q13093. AID 463082;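 active means inhibition above the mean inhibition across the screen plus 3 SD, cut at about 25% in these data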;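 further: inhibitors block binding of the rhodamine activity-based probe so polarization drops; 0% = enzyme with DMSO and 100% = wells lacking pPAFAH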
PAFAH1B3 inh = PAFAH1B3 (human) inhibition | Q15102 | recombinant PAFAH1B3, FP-rhodamine probe, fluorescence polarization | inhibition, % at 3.39 µM | 340,000 tested, 0.28% active;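 active means inhibition above the screen-wide average of all tested compounds plus 3 SD, cut at about 25% in these data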;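 further: 0% = enzyme with DMSO only and 100% = wells lacking PAFAH1B3 protein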
Target sequence (Q15102 whole entry, looked up): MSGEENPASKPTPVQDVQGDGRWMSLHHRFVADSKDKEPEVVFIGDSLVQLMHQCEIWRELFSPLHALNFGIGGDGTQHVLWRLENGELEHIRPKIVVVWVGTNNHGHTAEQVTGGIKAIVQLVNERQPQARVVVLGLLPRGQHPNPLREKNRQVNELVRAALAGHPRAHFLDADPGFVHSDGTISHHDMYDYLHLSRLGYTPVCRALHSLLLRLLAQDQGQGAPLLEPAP
EBNA-1 inh = blocks EBNA-1 binding to DNA; EBNA-1 DNA binding, fluorescence polarization; inhibition, % at 14.8 µM; 300,000 tested, 0.34% active; in the data active means inhibition above about 28%
PAFAH2 inh = PAFAH2 (human) inhibition | inhibition, % at 3.39 µM | recombinant PAFAH2, FP-rhodamine activity probe, fluorescence polarization | AID 492956 | 340,000 tested, 0.99% active | Q99487;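 active means inhibition above the mean over all tested compounds plus 3 SD, cut at about 30% in these data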;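 further: inhibitors block probe labeling of enzyme so polarization drops; 0% = enzyme with DMSO and 100% = wells lacking PAFAH2 protein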
Active calls of the source: *; . = no result given. Shown are actives, neighbours in structure and some others; about 2.9% of the full set was active somewhere.

SMILES	PAFAH1B2 FP inh	ZTA DNA inh	pPAFAH FP inh	PAFAH1B3 inh	EBNA-1 inh	PAFAH2 inh
Cc1ccc(NS(=O)(=O)c2ccc(CCC(=O)NCc3ccccn3)cc2)cc1	7.2	3.7	31.9*	-2.8	-19.4	3.4
COc1ccc(/C=N/NC(=O)c2c(Br)cnn2C)c2ccccc12	0.5	14.5	-0.4	2.2	-7.6	3.5
O=C(Cc1ccc(Br)cc1)NCCc1ccc(F)cc1	26.3*	4.9	-3.8	-0.9	2.4	-0.2
CCN(Cc1ccccc1)c1ccc(/C=N/N=C(N)N)cc1	25.0*	-1.9	7.0	7.4	-2.5	5.3
Cc1cc(C(=O)OCC(=O)Nc2ccc(S(=O)(=O)N3CCOCC3)cc2)c(C)o1	2.8	5.8	3.2	-1.9	-0.1	0.8
O=c1c2ccccc2ncn1CCCSc1ccc(Cl)cc1	51.0*	1.3	5.0	6.6	-9.5	6.4
Cc1cc(C)c(S(=O)(=O)/N=C2/C=C(Sc3ncn[nH]3)C(=O)c3ccccc32)cc1C	71.8*	31.5	10.1	48.6*	-11.8	47.4*
COc1cc2c(cc1NC(=O)CSc1ccccc1)oc1ccccc12	-3.9	33.5*	3.2	2.6	6.7	-3.5
Cc1ccc(CSc2nnc(CNc3ccc(F)cc3)o2)cc1	25.9*	-13.7	9.0	1.6	-5.1	6.5
COC(=O)CCCN1C(=O)NC(c2ccc(-c3ccccc3)cc2)C(C(=O)OCc2ccccc2)=C1C (configuration not stated)	3.9	.	27.1*	8.6	.	1.0
O=C(Cn1nnc2ccccc21)c1ccc(Cl)cc1	-3.6	3.0	-0.7	-0.7	1.4	-5.2
Cc1ccc(S(=O)(=O)NC(Cc2ccccc2)C(=O)NN)cc1 (configuration not stated)	8.6	-4.2	-7.6	11.9	6.7	2.5
O=C(COC(=O)CSc1ccc([N+](=O)[O-])cc1)NCc1cccs1	9.0	-10.9	13.5	3.5	-7.3	-5.1
Cc1ccc(OCC(=O)c2ccc(Cl)s2)c([N+](=O)[O-])n1	4.7	1.4	24.6*	8.1	3.1	2.5
O=C(c1ccc(S(=O)(=O)N2CCCC2)cc1)N1CCCCC1	8.4	2.8	-1.2	4.5	-4.3	7.7
CC1CC(NS(=O)(=O)c2cccs2)CC(C)(C)C1 (configuration not stated)	28.8*	-15.3	-3.3	14.9	-2.2	7.6
CC(C)C(NC(=O)c1ccc(C(C)(C)C)cc1)C(=O)Nc1ccc(N2CCOCC2)cc1 (configuration not stated)	0.1	8.7	3.8	2.1	.	-2.6
O=C(N/N=C/C1C(c2ccccc2)C1(Cl)Cl)c1cccc(Cl)c1 (configuration not stated)	29.0*	7.0	2.0	1.6	10.5	-7.6
Oc1[nH]c2ccccc2c1N=Nc1ccccc1	0.1	0.2	0.5	1.4	-2.2	-3.5
CCc1cc2c(=O)c(-c3cscn3)coc2c(CN(C)C)c1O	4.2	-3.6	27.3*	4.3	-3.2	10.8
Cc1ccc(-c2cc(C(=O)O)c3cc(Br)ccc3n2)o1	23.4	15.8	27.6*	9.7	5.8	12.2
COc1ccc2[nH]c(O)c(N=O)c2c1	7.9	-23.0	16.7	18.7	-10.0	11.4
COc1ccc(N(CC(=O)NCc2ccccc2OC)S(=O)(=O)c2ccc(C)cc2)cc1Cl	5.5	0.9	1.6	-6.5	-2.2	0.0
Cc1coc2c1C(=O)C(=O)c1c-2ccc2c(C)cccc12	20.7	9.8	56.1*	18.8	1.6	51.0*
O=C(O)c1ccccc1NS(=O)(=O)c1ccc(N/N=C/c2cccc(O)c2O)c([N+](=O)[O-])c1	44.0*	.	.	47.9*	.	63.3*
SMILES	PAFAH1B2 FP inh	ZTA DNA inh	pPAFAH FP inh	PAFAH1B3 inh	EBNA-1 inh	PAFAH2 inh
O=C(CCNC(=O)c1ccco1)NCCN1C(=O)S/C(=C\c2ccc(F)cc2)C1=O	6.7	2.7	-2.1	7.1	.	8.2
Oc1ccc(C2=Nn3c(nnc3-c3ccco3)SC2)cc1O	28.6*	2.5	31.5*	50.0*	0.2	49.3*
CN(C)C(=O)CCc1ccc2c3c([nH]c2c1)[C@]1(C)[C@@H](C(=O)N2CCOCC2)C[C@H](CC(=O)NC(C)(C)C)C(=O)N1CC3	2.7	.	6.3	7.7	.	0.6
Cc1ccc(NC(=O)Nc2ncnc3nc[nH]c23)cc1	3.6	-10.6	-3.0	5.7	7.6	4.2
COC(=O)[C@@](C)(O)C1(C(=O)SC(C)(C)C)CC1	-2.1	8.0	1.9	12.7	6.1	-13.2
COc1ccc(-c2cc(CCCC(=O)NCCc3ccccc3)no2)cc1	3.3	6.2	1.1	8.2	-9.4	-12.6
N/C(=N\OC(=O)c1ccc(Br)o1)c1ccccn1	2.2	-3.2	7.7	6.0	-3.2	3.4
O=C(COC(=O)/C=C/c1ccccc1Cl)NCc1ccccc1	3.4	-0.1	18.1	10.9	10.9	29.1
Cc1c(/C=N\NC(=O)C2COc3ccc(C(C)(C)C)cc3O2)c2ccccc2n1C (configuration not stated)	-1.3	7.3	26.9*	6.5	-2.2	-10.9
CCOC(=O)/C(=N\Nc1ccccc1)P(=O)(c1ccccc1)c1ccccc1	4.7	12.1	5.6	1.9	1.4	-7.3
CCn1c2ccccc2c2cc(NC(=O)c3ccccc3-c3ccccc3C(=O)O)ccc21	12.5	3.0	33.3*	9.8	-6.9	8.8
Cc1noc(C)c1S(=O)(=O)N(C)C[C@H]1Oc2c(cccc2N(C)C)C(=O)N([C@H](C)CO)C[C@@H]1C	-3.0	.	2.6	7.2	.	-3.0
CCN(Cc1ccccc1)c1ccc(/C=N/NS(=O)(=O)c2ccc(C)c([N+](=O)[O-])c2)cc1	28.2*	17.6	3.2	5.1	-9.8	0.7
CC(C)CCNC(=O)Cc1c(C(=O)O)[nH]c2ccc(Cl)cc12	50.2*	9.1	5.0	7.1	15.4	6.5
N#CC1(NC(=O)COC(=O)C2=COCCO2)CCCCC1	18.6	-25.2	2.8	32.5*	.	92.2*
O=C(O)c1cccc(-n2nc(-c3ccc(Cl)c([N+](=O)[O-])c3)c3ccccc3c2=O)c1	4.7	-5.0	7.2	4.0	-3.6	4.7
O=C(Nc1ccccc1F)Nc1ccc([N+](=O)[O-])cc1Cl	-6.4	7.7	1.4	-13.6	-1.5	-16.5
Cc1ccc(-c2[nH]c3cc(C(=O)NCCCn4ccnc4)ccc3c(=O)c2O)cc1	14.4	-15.8	15.3	15.4	5.5	20.0
Cc1ccc(C(=O)OCC(=O)Nc2nc(-c3ccccc3)cs2)cc1NC(=O)c1ccco1	-3.1	12.8	-15.0	-11.3	4.9	-22.2
